Compound activity (PubChem BioAssay)
Measles CPE = compounds protecting cells from measles virus cytopathic effect, primary screen, measles RdRp inhibitor project, single point, MLSMR library, absorbance; hit rate 1.5% among 140,000; protection (pct of control), % at 4 µM; Measles virus-infected cells, CPE protection; AID 841, 2007; in the data active = protection mostly above about 24%, no sharp cut-off; inactive = mostly below about 26%
CYP2C9 inhib = blockers of cytochrome P450 2C9 activity – biochemical, luminescence, ADME assay, primary screen; CYP2C9 Supersomes, luciferin-H conversion; inhibition, % at 5 µM; hit rate 20% among 96,000;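 active = blocking of liver enzyme CYP2C9 beyond about 50% at 5 µM, limit read from the data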
Target sequence (P11712 whole entry, looked up): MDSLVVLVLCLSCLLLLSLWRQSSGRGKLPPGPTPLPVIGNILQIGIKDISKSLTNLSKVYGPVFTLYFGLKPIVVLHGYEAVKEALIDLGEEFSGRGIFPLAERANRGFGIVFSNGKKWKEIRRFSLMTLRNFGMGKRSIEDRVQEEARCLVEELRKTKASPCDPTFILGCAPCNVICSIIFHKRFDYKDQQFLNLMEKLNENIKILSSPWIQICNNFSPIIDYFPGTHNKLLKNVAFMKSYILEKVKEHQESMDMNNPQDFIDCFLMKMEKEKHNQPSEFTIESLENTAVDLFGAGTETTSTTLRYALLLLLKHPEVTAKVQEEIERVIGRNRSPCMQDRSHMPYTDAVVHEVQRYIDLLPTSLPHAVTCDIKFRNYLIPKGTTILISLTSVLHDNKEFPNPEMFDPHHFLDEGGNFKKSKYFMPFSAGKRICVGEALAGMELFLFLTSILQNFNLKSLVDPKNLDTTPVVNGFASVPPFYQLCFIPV
CYP2C19 act = human CYP2C19 activators, primary screen, biochemical, luminescence; recombinant CYP2C19, luciferin-H EGE luminescence; active compounds read high; 0 = fully inhibited enzyme, 1 = untreated enzyme; activation factor at 5 µM; 96,000 tested, under 10 active; AID 1025, 2008;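 active = activation factor of at least 2 at 5 µM in the primary screen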
CYP2C19 inhib = blockers of cytochrome P450 2C19 activity – biochemical, luminescence, ADME assay, primary screen. P33261. CYP2C19 Supersomes, luciferin-H EGE luminescence, 30 min. inhibition, % at 5 µM. hit rate 21% among 96,000;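 active = CYP2C19 inhibition above a set limit at 5 µM in the primary screen, cut at about 50% in these data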
CYP2C9 activ = human CYP2C9 activators, primary screen, biochemical, luminescence. Cytochrome P450 2C9 (Homo sapiens), P11712. recombinant CYP2C9, luciferin-H conversion; active compounds read high; factor 1 = untreated enzyme, 0 = blocked. activation factor at 5 µM. hit rate 1.4% among 96,000. AID 1024, 2008;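 active = activation factor of 2 or more for CYP2C9 at a 5 µM dose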
Each line names hits and unclear results; the compound was inactive in the other large screens. Rows were chosen to be rich in hits. Some 22% of all compounds tested hit in one or more screens of this group.

O=C(NC(=S)NCc1ccccc1)c1ccc2c(c1)OCO2	Measles CPE 31 (no result: CYP2C9 inhib, CYP2C19 act, CYP2C19 inhib, CYP2C9 activ)
N=c1sccn1CC(=O)Nc1cc(Cl)ccc1Oc1ccccc1	none
Cc1onc(-c2ccccc2Cl)c1C(=O)Nc1ccccc1N1CCOCC1	CYP2C9 inhib 68.8, CYP2C19 inhib 61.3
Nc1sc(-c2ccccc2)cc1C(=O)O	CYP2C9 inhib 64
O=c1c2c3c(sc2nc2n1CCCC2)CCC3	Measles CPE 36
CC(OC(=O)c1cccs1)C(=O)NCc1ccccc1 (configuration not stated)	CYP2C9 inhib 77, CYP2C19 inhib 98
CC(C)(C)C(=O)Oc1cc(N)n(S(=O)(=O)c2ccc(F)cc2)n1	CYP2C9 inhib 75.1, CYP2C19 inhib 59.0
COC(=O)c1ccc(C)c(NC(=O)CN2C(=O)c3ccccc3S2(=O)=O)c1	CYP2C9 inhib 83.1
CCOC(=O)c1c(-c2ccc(C)o2)csc1NC(=O)CN(C)CC(=O)Nc1ccc(C)cc1	CYP2C9 inhib 96, CYP2C19 inhib 69
COc1ccccc1N1CCN(S(=O)(=O)c2cn(C)c(=O)n(C)c2=O)CC1	none
O=C(Nc1nccs1)c1ccc(CSc2nnnn2-c2ccccc2)cc1	CYP2C9 inhib 92.5, CYP2C19 inhib 92.1
Cc1ccc(NC(=O)COC(=O)C2CCC(=O)N2)c(S(=O)(=O)N2CCOCC2)c1 (configuration not stated)	none
O=C(c1ccccc1)c1nn(-c2ccccc2)c2nnc(Cc3ccccc3)c(=O)n12	none (no result: CYP2C9 inhib, CYP2C19 act, CYP2C19 inhib, CYP2C9 activ)
Cc1cc(C)c(NC(=O)CSc2nc3c(c(=O)n2C)SC(C)C3)c(C)c1 (configuration not stated)	CYP2C9 inhib 82
O=C(Nc1ccc2c(c1)OCO2)c1ccc2nc[nH]c2c1	CYP2C9 inhib 56, CYP2C19 inhib 80
COC(=O)c1ccccc1NC(=O)c1ccc(NS(C)(=O)=O)cc1	none
Cc1c(C(=O)OCc2ccccc2)[nH]c2c1C(=O)CC(c1ccco1)C2 (configuration not stated)	CYP2C9 inhib 89
CCOC(=O)c1c(NC(=O)CSc2nc3cccnc3n2C)sc(C(C)=O)c1C	CYP2C9 inhib 69
Cc1cc(Cl)ccc1OCC(=O)OC(C)C(=O)N(C)C (configuration not stated)	CYP2C19 inhib 69
O=C(Cc1nnc(NC(=O)c2ccccc2)s1)N/N=C/c1ccco1	none (no result: CYP2C9 inhib, CYP2C19 act, CYP2C19 inhib, CYP2C9 activ)
O=C(CSc1ccc2ccccc2c1)Nc1nc2ccccc2[nH]1	Measles CPE 42 (no result: CYP2C9 inhib, CYP2C19 act, CYP2C19 inhib, CYP2C9 activ)
c1ccc(-c2cc(N3CCOCC3)nc3ccccc23)cc1	none
C/C(=N\NC(=O)CSCc1cccc(Br)c1)c1ccc([N+](=O)[O-])cc1	none
Cn1ccnc1SCC(=O)Nc1ccc2nc(SCC(=O)NC3CC3)sc2c1	CYP2C9 inhib 62
CCN(CC)CCOc1ncnc2c1oc1ccccc12	CYP2C19 inhib 66
CC(C)C(=O)NC(=S)Nc1ccc(S(=O)(=O)Nc2ccccc2)cc1	none (no result: CYP2C9 inhib, CYP2C19 act, CYP2C19 inhib, CYP2C9 activ)
CC(C)(C)C(=O)NC1CCN(S(=O)(=O)c2cccc(C(F)(F)F)c2)CC1	CYP2C19 inhib 80.9
Cc1ccc(CNC(=O)CCC(=O)c2cccs2)cc1	Measles CPE 60, CYP2C19 inhib 85
O=C(NCCN1CCN(c2ccccc2)CC1)c1cccn2c(=O)c3ccccc3nc12	none (no result: CYP2C9 inhib, CYP2C19 act, CYP2C19 inhib, CYP2C9 activ)
CCOc1ccc2nc(SCC(=O)Nc3ncccn3)[nH]c2c1	none
CC1CCN(C(c2cccs2)c2nnnn2Cc2ccccc2)CC1 (configuration not stated)	CYP2C19 inhib 88
Cc1oc(-c2cccs2)nc1CSCC(=O)NC1CC1	none
O=C(Nc1ccc(N2CCN(C(=O)c3ccco3)CC2)cc1)C(c1ccccc1)c1ccccc1	CYP2C9 inhib 61, CYP2C19 inhib 86
COC(=O)c1ccc(CSc2nnc(NC(=O)C3CCCO3)s2)cc1 (configuration not stated)	CYP2C9 inhib 70
CCn1c(C(c2ccccc2)c2ccccc2)n[nH]c1=S	CYP2C9 inhib 82
O=C(Nc1cccc(NC(=O)C2CC2)n1)C1CC1	none (no result: CYP2C9 inhib, CYP2C19 act, CYP2C19 inhib, CYP2C9 activ)
O=C(c1cc2c(s1)CCCCC2)N1CCN(c2ncccn2)CC1	CYP2C9 inhib 92, CYP2C19 inhib 69
Cc1cc(=O)n2[nH]c(=O)c(N=Nc3ccccc3)c2[nH]1	none
Cc1ccc(C(=O)c2no[n+]([O-])c2C(=O)c2ccc(C)cc2)cc1	none (no result: CYP2C9 inhib, CYP2C19 act, CYP2C19 inhib, CYP2C9 activ)
COc1ccc(CCNC(=O)COc2ccc(S(=O)(=O)NC(C)C)cc2Cl)cc1OC	CYP2C9 inhib 86, CYP2C19 inhib 65
COc1ccc(Oc2nnc(C)c3ccccc23)cc1	none
Cc1ccc(-c2nn(C)c(=O)c3ccccc23)cc1CNC(=O)Cn1nc(-c2ccccc2)c2ccccc2c1=O	none
Cc1ccccc1C(=O)Nc1ccccc1-n1cccc1	none
CCOC(=O)c1ccc(NC(=O)CN2CCc3ccccc3C2)cc1	none
Cc1ccccc1-n1c(Cn2c(=O)sc3ccccc32)nnc1SC(C)C	none (no result: CYP2C9 inhib, CYP2C19 act, CYP2C19 inhib, CYP2C9 activ)
Cc1ccc(CNC(=O)C(Cc2ccccc2)NS(=O)(=O)c2ccc3c(c2)CCC(=O)N3)cc1 (configuration not stated)	none
COc1ccc(Nc2oc(COc3ccc(OC)cc3)nc2C#N)cc1	none (no result: CYP2C9 inhib, CYP2C19 act, CYP2C19 inhib, CYP2C9 activ)
CC(C)C(=O)N(Cc1ccccc1)c1ccccn1	none
COc1cccc(CNC(=O)CN(C)S(=O)(=O)c2cnc[nH]2)c1	CYP2C9 inhib 79, CYP2C19 inhib 99 (no result: Measles CPE)
Cc1ccc(SCCC(=O)Nc2ccccc2C(=O)NC(C)C)cc1	none (no result: CYP2C9 inhib, CYP2C19 act, CYP2C19 inhib, CYP2C9 activ)
CCCc1c(C)[nH]c2ccccc2c1=O	CYP2C9 activ 3.2
Cc1ccc(S(=O)(=O)NCC(=O)OC(C(=O)c2ccccc2)c2ccccc2)cc1 (configuration not stated)	CYP2C9 inhib 57
Cc1ccc(-n2c(CCC(=O)O)ccc2-c2cccs2)cc1	none
CC1CC(C)CN(CCOc2ccccc2-c2ccccc2)C1 (configuration not stated)	none (no result: CYP2C9 inhib, CYP2C19 act, CYP2C19 inhib, CYP2C9 activ)
CCOC(=O)C1=C(N)N(c2ccccc2Oc2ccccc2)C(=O)C1	CYP2C9 inhib 64.8, CYP2C19 inhib 78.4
CCCCCCCN1N=C(C)C(C(=O)c2ccccc2)C1=O (configuration not stated)	CYP2C9 inhib 94.1
c1ccc(C(c2nnnn2C2CCCC2)N2CCN(c3nc4ccccc4s3)CC2)cc1 (configuration not stated)	none (no result: CYP2C9 inhib, CYP2C19 act, CYP2C19 inhib, CYP2C9 activ)
COc1cc(C(=O)N2CCN(c3ncnc4sc(C)c(C)c34)CC2)cc(OC)c1OC	CYP2C9 inhib 70, CYP2C19 inhib 73
CCN(CC)c1ccc(/C=C2/SC(=O)N(C(C)C)C2=O)o1	none (no result: CYP2C9 inhib, CYP2C19 act, CYP2C19 inhib, CYP2C9 activ)
O=C(CSc1nc2ccccc2c(=O)n1NC(=O)Cc1ccccc1)NCc1ccco1	CYP2C9 inhib 88
